From PubChem BioAssay (NCI)
Compounds without any hit were thinned out: in the full panel of roughly 79,000, 15% have a hit. No stated cut-off is given here; in the data, active means growth inhibition above about 70%; inactive means the rest.

What was measured:
[1] = NCI Yeast Anticancer Drug Screen. Data for the rad50 strain (AID 155);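 further: 0% = growth of vehicle-only cultures of the same strain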; settings: S. cerevisiae rad50 strain growth inhibition; at 50.0 µM; active compounds read high
Summary of the method: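 Inhibition values express reduced yeast growth in compound-treated cultures relative to vehicle-treated controls.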

[2] = NCI Yeast Anticancer Drug Screen. Data for the mec2-1 strain (AID 157); settings: S. cerevisiae mec2-1 strain, at 50.0 µM, active compounds read high
Summary of the method: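 Growth inhibition is read against vehicle-treated controls after compound exposure of the mec2-1 yeast strain, which is defective in DNA damage repair or cell cycle control.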

[3] = NCI Yeast Anticancer Drug Screen. Data for the sgs1 mgt1 strain (AID 161);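 further: 0% = growth of cultures given vehicle only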; settings: S. cerevisiae sgs1 mgt1 strain, at 50.0 µM, active compounds read high
Summary of the method: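 Yeast cells carrying a defined DNA-repair defect were exposed to test compounds. Growth inhibition was measured relative to vehicle-treated controls.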

[4] = NCI Yeast Anticancer Drug Screen. Data for the cln2 rad14 strain (AID 165);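 further: 0% = growth equal to vehicle treated cultures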; settings: S. cerevisiae cln2 rad14 strain, at 50.0 µM, active compounds read high
Summary of the method: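 Growth inhibition, relative to vehicle-treated controls, is the read-out. The test organism is a yeast strain with defined genetic alterations, cln2 rad14.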

[5] = NCI Yeast Anticancer Drug Screen. Data for the bub3 strain (AID 167); settings: S. cerevisiae bub3 mutant strain, at 50.0 µM, active compounds read high
Summary of the method: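 Steps: expose the mutant yeast strain to compound; grow alongside vehicle-treated cultures; measure growth; express inhibition against the vehicle cultures.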

[6] = NCI Yeast Anticancer Drug Screen. Data for the mlh1 rad18 strain (AID 175); settings: S. cerevisiae mlh1 rad18 strain growth inhibition; at 50.0 µM; active compounds read high
Summary of the method: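 Cells of a genetically altered yeast strain, deficient in DNA damage repair, were treated with compound. Their growth was then compared with that of vehicle-treated cultures to give inhibition.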

Measured: growth inhibition

COc1ccc(C(C)O)cc1 (stereo not given)
inactive: [1] 23.2% | [2] 3.2% | [3] 6.25% | [4] 12.9% | [5] -5.65% | [6] 9.15%

COc1ccc(-c2nc(-c3cc4ccccc4oc3=O)cs2)cc1
inactive: [1] 13.1% | [2] 13.6% | [3] -12.1% | [4] 7.7% | [5] -18.4% | [6] -35.1%

CCCNC(=O)N(CCC)S(=O)(=O)c1ccc(Cl)cc1
inactive: [1] -6.85% | [2] 8.45% | [3] 12.3% | [4] 24.6% | [5] 22.7% | [6] 25.6%

CCOC(=O)C1C(C)=CC(=O)CC1C(C)C (stereo not given)
inactive: [1] 4.1% | [2] -8.5% | [3] 5.7% | [4] -20.6% | [5] -15.8% | [6] 5.2%

CC(C(=O)O)N(C)C(=O)c1cnc2ccccc2n1 (stereo not given)
inactive: [1] -0.1% | [2] -1.15% | [3] -1.5% | [4] 23% | [5] 18.6% | [6] -2%

Clc1nc2ccccc2c2ccccc12
inactive: [1] 36.5% | [2] -3.6% | [3] -4% | [4] 29.5% | [5] -13.2% | [6] 4.5%

COC(=O)c1cc(C(=O)OC)c(CC(=O)C(=O)Nc2c(C(C)C)cccc2C(C)C)nc1CC(=O)C(=O)Nc1c(C(C)C)cccc1C(C)C
inactive: [1] -18.8% | [2] -22.9% | [3] -11.7% | [4] 1.75% | [5] -13.1% | [6] -6.85%

CON1C(=O)c2ccccc2C1=O
inactive: [1] 1.15% | [2] 4% | [3] -7.85% | [4] -4.6% | [5] -22.4% | [6] -9.3%

CCN(CC)CCCC(C)n1c(SC)nc2cc(Cl)ccc21 (stereo not given)
inactive: [1] -11.5% | [2] -32.9% | [3] 9% | [4] -32.6% | [5] 7.2% | [6] -7.7%

CCN(CC)Cc1cc(Nc2ccnc3ccc4nn(C)nc4c23)ccc1O
inactive: [1] -16.4% | [2] -19.4% | [3] -28.1% | [4] 4.45% | [5] 6.65% | [6] -1.75%

Cc1ccc(/C(C#N)=C/c2cccc([N+](=O)[O-])c2)cc1
inactive: [1] -3.1% | [2] -30.2% | [3] -32% | [4] 24.4% | [5] -17.4% | [6] -4.15%

CCCOC(=O)c1ccnc(C(=O)OCCC)c1
inactive: [1] 4.85% | [2] 4.85% | [3] -1.2% | [4] -16.2% | [5] -9.9% | [6] -13.6%

COc1ccc(-c2c([O-])oc(-c3ccccc3)[n+]2C)cc1
inactive: [1] 17.8% | [2] -18.4% | [3] -6.2% | [4] 7.3% | [5] 3.1% | [6] -4.1%

CC(C)(C)c1cc(O)c(C(=O)O)cc1O
inactive: [1] 39.6% | [2] 29.6% | [3] 44.8% | [4] 17.6% | [5] -3.9% | [6] 33.9%

Cc1cc(C)c2ccccc2n1
inactive: [1] -6.45% | [2] -30.4% | [3] -8.2% | [4] -3.4% | [5] -5.1% | [6] 18.1%

OCC1NCCCC1O (stereo not given)
inactive: [1] -17.5% | [2] -25.6% | [3] -22.9% | [4] -8.55% | [5] -18.1% | [6] -10%

C=Cn1c2ccccc2c2ccccc21
inactive: [1] 46.9% | [2] 18.9% | [3] 26.9% | [4] 15.2% | [5] -6.75% | [6] -0.55%

CCn1c2ccc(C(=O)CCCN(C)C)cc2c2cc(C(=O)CCCN(C)C)ccc21
inactive: [1] 5.15% | [2] -33.3% | [3] 8.5% | [4] 4.05% | [5] 14.2% | [6] -21.9%

O=c1c2c3c(sc2nc2n1N=CN(c1ccc(F)cc1)C2)CCCC3
inactive: [1] 4.95% | [2] -1.9% | [3] 2.4% | [4] -8.3% | [5] -1.05% | [6] -5.9%

O=c1cc(-c2ccccc2)nc(Sc2ccc([N+](=O)[O-])cc2[N+](=O)[O-])[nH]1
inactive: [1] 1.1% | [2] 0.2% | [3] -11.4% | [4] 2.7% | [5] 2.65% | [6] 8.25%
